Results from the supplement of paper PMC10981050.
Several values for one entry are separate records, joined by “and”; a condition that tells them apart may be missing. Identical values can stand only once. Counter-ions that a name gives are not always drawn.

Assays:
Experiment in all cases: cell viability relative to vehicle control; higher = less cytotoxic
Settings in all cases: 10 µM
K562 = system: K562
Summary of the method: (§1)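 CRISPR-edited mutant clones and isogenic wild-type clones from four leukaemia lines were screened against Selleck bioactive, kinase and epigenetic probe libraries, with identity-inconsistent compounds excluded. Each compound was acoustically dispensed at a single 10 µM dose into 384-well plates holding 2000 cells in 50 µL medium per well. After 48 h the supernatant was removed and CellTiter-Glo luminescence was read. Viability was expressed as percent of the on-plate vehicle control and analysed in Genedata Screener.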

MARIMO = system: MARIMO
Summary of the method: as §1

MOLM14 = system: MOLM14
Summary of the method: as §1

OCI-AML2 = system: OCI-AML2
Summary of the method: as §1

Row | SMILES | cell viability (K562; SRSF2 genotype: SRSF2 P95H/wt) | cell viability (K562; SRSF2 genotype: SRSF2 wt/wt) | cell viability (MARIMO; SRSF2 genotype: SRSF2 P95H/wt) | cell viability (MARIMO; SRSF2 genotype: SRSF2 wt/wt) | cell viability (MOLM14; SRSF2 genotype: SRSF2 P95H/wt) | cell viability (MOLM14; SRSF2 genotype: SRSF2 wt/wt) | cell viability (OCI-AML2; SRSF2 genotype: P95H/wt) | cell viability (OCI-AML2; SRSF2 genotype: wt/wt)
1 | C[C@H](CCC(=O)O)[C@H]1CC[C@H]2[C@@H]3[C@H](O)C[C@@H]4C[C@H](O)CC[C@]4(C)[C@H]3C[C@H](O)[C@]12C [Sodium cholate] | 103% and 101% | 94.5% | 88.2% | 96.6% | 89.8% | 93.4% | 88% | 96.5%
2 | CC[C@@]1(O)C(=O)OCc2c1cc1n(c2=O)Cc2cc3c(CN(C)C)c(O)ccc3nc2-1 [Topotecan HCl] | 15% and 25% | 12.9% | 5.05% | 3.35% | 0.55% | 0.35% | 3.3% | 8.46%
3 | CCCc1ccc(OCC(=O)N(Cc2nc(-c3cccnc3)no2)C(C)C)cc1 | 87.5% and 91.9% | 91.3% | 81.5% | 90.4% | 85.6% | 96% | 77.4% | 83.9%
4 | COc1cc(O)c(C(=O)Nc2nc(C(=O)NCCN(C(C)C)C(C)C)cs2)cc1OC [Acotiamide] | 101% and 97.3% | 107% | 98% | 108% | 97.5% | 106% | 94.1% | 101%
5 | CC(=O)O[C@]1(C(C)=O)CC[C@H]2[C@@H]3C[C@H](C)C4=CC(=O)CC[C@]4(C)[C@H]3CC[C@@]21C [Medroxyprogesterone acetate] | 82.5% and 92.8% | 94.7% | 104% | 73% | 112% | 102% | 98.5% | 87.5%
6 | Cc1ccccc1N1CCN(CCc2nnc3n2CCCC3)CC1 [Dapiprazole Hydrochloride] | 103% and 96% | 93.2% | 97.7% | 110% | 97% | 102% | 96.4% | 97.1%
7 | C1N2CN3CN1CN(C2)C3 [Methenamine (Mandelamine)] | 104% and 102% | 99.1% | 103% | 108% | 107% | 105% | 99% | 112%
8 | CO/N=C(\C(=O)N[C@@H]1C(=O)N2C(C(=O)O)=C(CSC(=O)c3ccco3)CS[C@H]12)c1csc(N)n1 [Ceftiofur] | 108% | 103% | 110% | 109% | 97% | 108% | 112% | 105%
9 | C[C@@H]1CN(c2c(F)c(N)c3c(=O)c(C(=O)O)cn(C4CC4)c3c2F)C[C@H](C)N1 [Sparfloxacin] | 103% | 108% | 99.7% | 104% | 101% | 106% | 109% | 105%
10 | C#C[C@]1(O)CC[C@H]2[C@@H]3CCC4=CCCC[C@@H]4[C@H]3C(=C)C[C@@]21CC [Desogestrel] | 77.9% and 78.3% | 78.7% | 75.4% | 81.7% | 71.4% | 79.9% | 61% | 63%
11 | C=C1CCC2C(C)(CO)C(O)CCC2(C)C1CC=C1C=COC1=O (configuration not stated) [Dehydroandrographolide] | 75.2% and 78.9% | 75.8% | 77.8% | 96.3% | 83.8% | 93.9% | 74.6% | 86.5%
12 | N#Cc1ccc2[nH]c(O)c(-c3ccc(CN4CCOCC4)cn3)c2c1 | 73.5% and 54.9% | 78.4% | 81.4% | 97.9% | 71.2% | 93.3% | 98.7% | 123%
13 | CNCc1ccc(C)c(NC(=O)c2ccc(Nc3nc(-c4ccccc4)c4ccccc4n3)cc2)c1 | 0.99% and 1.39% | 1.34% | 0.68% | 0.61% | 0.42% | 0.52% | 0.4% | 0.57%
14 | Cc1cccc(-c2[nH]c(C(C)(C)C)nc2-c2ccc3nccnc3c2)n1 | 111% and 95.8% | 99.7% | 108% | 105% | 105% | 101% | 108% | 115%
15 | O=C(O)CSc1cc(NS(=O)(=O)c2ccc(Br)cc2)c2ccccc2c1O | 86.4% and 79.9% | 94.8% | 95.5% | 94.5% | 73.9% | 89.3% | 97.9% | 107%
16 | C=C1/C(=C\C=C2/CCC[C@]3(C)[C@@H]([C@H](C)CCCC(C)C)CC[C@@H]23)C[C@@H](O)C[C@@H]1O [Alfacalcidol] | 90.3% and 95.4% | 99.1% | 82.5% | 82.5% | 84.9% | 94.2% | 98.7% | 110%
17 | CN(C)CCCCC(=O)Nc1ccc(NC(=S)NC(=O)c2ccc(C(C)(C)C)cc2)cc1 [Tenovin-6] | 2.61% and 5.21% | 12.4% | 1.49% | 1.85% | 1.6% | 0.76% | 1.27% | 5.3%
18 | CCn1c(=O)c2c(nc(/C=C/c3ccc(OC)c(OC)c3)n2C)n(CC)c1=O [Istradefylline (KW-6002)] | 90.7% and 83.8% | 85.1% | 81.1% | 95.3% | 96.5% | 97.6% | 117% | 92.4%
19 | C[C@H]1O[C@@H](O[C@H]2CC[C@@]3(C)[C@@H](CC[C@]4(C)[C@@H]3C=CC3=C5CC(C)(C)CC[C@]5(CO)[C@@H](O)C[C@]34C)[C@]2(C)CO)[C@H](O[C@@H]2O[C@H](CO)[C@@H](O)[C@H](O)[C@H]2O)[C@@H](O[C@@H]2O[C@H](CO)[C@@H](O)[C@H](O)[C@H]2O)[C@H]1O [Buddlejasaponin IVb] | 96.5% and 97% | 97.8% | 98.4% | 108% | 98.3% | 102% | 101% | 106%
20 | CCCCCCC=CCCCCCCCc1cccc(O)c1C(=O)O [Ginkgolic Acid] | 103% and 101% | 104% | 108% | 110% | 109% | 107% | 100% | 106%

Row | SMILES | cell viability (K562; SRSF2 genotype: SRSF2 P95H/wt) | cell viability (K562; SRSF2 genotype: SRSF2 wt/wt) | cell viability (MARIMO; SRSF2 genotype: SRSF2 P95H/wt) | cell viability (MARIMO; SRSF2 genotype: SRSF2 wt/wt) | cell viability (MOLM14; SRSF2 genotype: SRSF2 P95H/wt) | cell viability (MOLM14; SRSF2 genotype: SRSF2 wt/wt) | cell viability (OCI-AML2; SRSF2 genotype: P95H/wt) | cell viability (OCI-AML2; SRSF2 genotype: wt/wt)
21 | COc1ccc(C2CNC(=O)C2)cc1OC1CCCC1 (configuration not stated) [Rolipram] | 92.9% and 98% | 98.6% | 104% | 102% | 101% | 103% | 108% | 110%
22 | N[C@@H](CSCCB(O)O)C(=O)O [BEC Hydrochloride] | 105% and 101% | 96.8% | 99.4% | 114% | 101% | 104% | 109% | 111%
23 | CC1(C)S[C@@H]2[C@H](NC(=O)[C@H](NC(=O)N3CCNC3=O)c3ccccc3)C(=O)N2[C@H]1C(=O)O [Azlocillin sodium salt] | 90.4% and 87.6% | 81.5% | 82.3% | 92.1% | 86.4% | 88.6% | 88% | 91.8%
24 | COc1cn(-c2ccc(-n3cccn3)cc2F)nc(-c2ccnn2-c2ccccc2)c1=O | 103% and 105% | 99.9% | 97.5% | 113% | 107% | 107% | 106% | 117%
25 | CCCc1cc(=O)[nH]c(=S)[nH]1 [Propylthiouracil] | 107% and 91.6% | 94% | 93.1% | 96.5% | 100% | 96.8% | 106% | 110%
26 | O=C(O)c1cc(I)ccc1NC(=O)[C@H](Cc1ccccc1)NCc1ccccc1 | 102% and 98.6% | 101% | 99.9% | 103% | 99% | 101% | 110% | 119%
27 | CC(C)OC(=O)C1=CN(C(=O)c2ccc(F)c(F)c2)CC(C)(C)c2c1[nH]c1ccccc21 [Turofexorate Isopropyl (XL335)] | 100% and 97.7% | 103% | 96.7% | 102% | 97% | 98.5% | 92.7% | 96.7%
28 | CCCc1nc2c(C)cc(-c3nc4ccccc4n3C)cc2n1Cc1ccc(-c2ccccc2C(=O)O)cc1 [Telmisartan (Micardis)] | 103% and 107% | 99.5% | 112% | 117% | 110% | 103% | 108% | 128%
29 | O=c1c2ccccc2nc(C=Cc2cccnc2)n1Cc1ccccc1 | 86.8% and 86.9% | 79.8% | 74.3% | 90.1% | 78.5% | 82.6% | 78.4% | 75.9%
30 | COC(=O)CCC(=O)CN [Methyl Aminolevulinate Hydrochloride] | 94.6% and 91.5% | 99% | 92.2% | 94.4% | 95% | 97.2% | 93.9% | 102%
31 | CCCCCOc1ccccc1/C(=C\SC)n1ccnc1 [Neticonazole Hydrochloride] | 66.4% and 59.1% | 68.9% | 45.7% | 39% | 59.7% | 54.8% | 25.7% | 26%
32 | C[C@]12C[C@@H](O)[C@@H]3C[C@@]1(O[C@@H]1O[C@H](CO)[C@@H](O)[C@H](O)[C@H]1O)[C@@]3(COC(=O)c1ccccc1)C(=O)O2 [Albiflorin] | 103% and 108% | 107% | 96.9% | 94.5% | 104% | 98.4% | 98.3% | 92.9%
33 | CC1CCCCCCCCCCCCC(=O)C1 (configuration not stated) [Muscone] | 91.4% and 89.5% | 87.4% | 87.1% | 97.1% | 90.6% | 89.2% | 82% | 90.7%
34 | CCCC[C@@H](C=O)NC(=O)[C@H](CC(C)C)NC(=O)OCc1ccccc1 [Calpeptin] | 91.3% and 95.4% | 98.5% | 90.9% | 95.2% | 83.2% | 98.9% | 96.6% | 101%
35 | Cn1cnc([N+](=O)[O-])c1Sc1ncnc2[nH]cnc12 [Azathioprine (Azasan, Imuran)] | 53.6% and 63.6% | 34.8% | 82.2% | 87.2% | 85.2% | 81.8% | 87.7% | 92%
36 | CN(CCN1CCC(OC(=O)Nc2ccccc2-c2ccccc2)CC1)C(=O)c1ccc(CN2CCC(C(N)=O)CC2)cc1 [Revefenacin] | 94.7% and 89.9% | 92.8% | 82.7% | 90.8% | 87.1% | 92.2% | 83.2% | 83.5%
37 | COc1ccc2c(c1)[C@]1(C[C@H]1c1ccc3c(/C=C/c4ccc(CN5C[C@@H](C)O[C@@H](C)C5)cc4)n[nH]c3c1)C(=O)N2 | 13.4% and 27.5% | 17.7% | 30.9% | 29.3% | 14.5% | 10.7% | 11.6% | 20.3%
38 | Clc1ccc(CSC(Cn2ccnc2)c2ccc(Cl)cc2Cl)cc1 (configuration not stated) [Sulconazole Nitrate] | 57.2% and 61.2% | 62.7% | 46.5% | 43.2% | 45.7% | 44.8% | 40% | 45.1%
39 | CC(C)(O)CNc1ncc(-c2ccnc(Nc3ccnc(Cl)c3)n2)c(CC2CC2)n1 | 41.9% and 40.5% | 36.9% | 39.5% | 41.2% | 8.93% | 9.79% | 5.49% | 12.8%
